Drawing on PubChem BioAssay, this text covers composite z-score and z-score for 5 compounds.

Activity calls are given as the source filed them.

Assay [1] in a line: binders of probe aFSTL3 on microarray, primary screen, stem cell growth factor project, biochemical, small-molecule microarray, fluorescence 635/667 (AID 1064).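 Note: measures binding of the biotinylated anti-FSTL3 antibody to printed compounds.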 To be noted: higher = more signal.
The nature of assay [2]: binders from COS7 lysate, DM2A8 probe, primary screen, torsin A project, cell lysate, small-molecule microarray, fluorescence 635/667 (AID 1065). To be noted: higher = more signal, COS7 lysate expressing mutant human TOR1A.
Assay [3] in a line: binders of probe aFGF2 on microarray, primary screen, stem cell growth factor project, biochemical, small-molecule microarray, fluorescence 635/667 (AID 1067).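 Note: measures binding of biotinylated aFGF2 protein to printed compounds on slides; z-score merges feature fluorescence and signal-to-noise across triplicate slides.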 To be noted: higher = more signal.
Assay [4] is described as follows: binders of probe aFGF10 on microarray, primary screen, stem cell growth factor project, biochemical, small-molecule microarray, fluorescence 635/667 (AID 1071).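 Note: score merges 667 nm spot intensity and signal to noise from triplicate slides.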 To be noted: higher = more signal.
The target in assay [5] is Neurogenic locus notch homolog protein 2 (Homo sapiens) (UniProt Q04721). Briefly: Notch2 binders on small-molecule microarrays, primary screen, biochemical, small-molecule microarray, 635 nm fluorescence, stem cell growth factors (AID 1073). To be noted: Notch2 binding, higher = more signal.
Assay [6] has as its target Pro-neuregulin-1, membrane-bound isoform (Homo sapiens) (UniProt Q02297). Description: NRG1 binders on small-molecule microarrays, primary screen, psychiatric disease protein project, biochemical, small-molecule microarray, fluorescence 635/667 (AID 1075).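 Note: score combines 667 nm spot fluorescence with signal to noise.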 To be noted: NRG1 binding, 635 nm fluorescence, higher = more signal.
Assay [7] has as its system Neuregulin-1 EGF-like domain. Briefly: binders of neuregulin-1 EGF-like domain, primary screen, biochemical, small-molecule microarray, 635 nm fluorescence (AID 1081).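 Note: binding of the protein to compounds printed on small-molecule microarray slides.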 To be noted: small-molecule microarray binding, higher = more signal.
A short description of assay [8]: FRG1 promoter luciferase signal modulators, primary screen, FRG1 inhibition for FSHD, cell-based, C2C12 myotubes, firefly/Renilla luciferase, luminescence (AID 1084). To be noted: higher = more signal, called active from +8 up or from −8 down.
A short description of assay [9]: binders of probe aFST on microarray, primary screen, stem cell growth factor project, biochemical, small-molecule microarray, fluorescence 635/667 (AID 1086).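 Note: score merges 667 nm fluorescence with signal-to-noise of each printed compound spot.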 To be noted: higher = more signal.
Assay [10] can be described thus: binders of probe aHhip on microarray, primary screen, stem cell growth factor project, biochemical, small-molecule microarray, fluorescence 635/667 (AID 1087).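 Note: score merges spot fluorescence at 667nm with spot signal to noise ratio.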 To be noted: higher = more signal.
In assay [11] the test system is PRMT1 (protein arginine N-methyltransferase 1). Briefly: PRMT1 binders on small-molecule microarrays, primary screen, biochemical, small-molecule microarray, 635 nm fluorescence (AID 1088).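 Note: binding of Prmt1 protein to compounds spotted on small-molecule microarray slides.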 To be noted: small-molecule microarray binding, higher = more signal.
Assay [12] is described as follows: yeast growth modulation, basal conditions, primary screen, YJM789 clinical isolate, OD600, 24 h (AID 1089).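 Note: growth of clinical yeast isolate S. cerevisiae YJM 789 seeded 1000 cells per well; test concentration not given here.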 To be noted: S. cerevisiae YJM789 growth, higher = more signal, called active from +8 up or from −8 down.
Assay [13] in a line: fission yeast growth modulation, primary screen, strain 972, OD600, 24 h, no modulator (AID 1090).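 Note: basal condition with compound alone and no growth modifier present; test concentration not given here.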 To be noted: S. pombe 972 growth, higher = more signal, called active from +8 up or from −8 down.
A short description of assay [14]: S. cerevisiae growth modulation with rapamycin, primary screen, strain BY4716, OD600, 96 h (AID 1091). Note: test concentration not given here. To be noted: higher = more signal, called active from +8 up or from −8 down.
The target in assay [15] is Torsin-1A-interacting protein 2 (Homo sapiens) (UniProt Q8NFQ8). Briefly: LULL1 binders on small-molecule microarray, primary screen, cell lysate, human LULL1 lysate, 635/667 nm fluorescence (AID 1092).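 Note: probe is lysate of COS7 cells overexpressing human LULL1; score merges per-feature 667 nm fluorescence with signal-to-noise.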 To be noted: hLULL1 lysate binding, 635 nm fluorescence, higher = more signal.
Torsin-1A-interacting protein 2 (Homo sapiens), sequence (Q8NFQ8 whole entry, looked up): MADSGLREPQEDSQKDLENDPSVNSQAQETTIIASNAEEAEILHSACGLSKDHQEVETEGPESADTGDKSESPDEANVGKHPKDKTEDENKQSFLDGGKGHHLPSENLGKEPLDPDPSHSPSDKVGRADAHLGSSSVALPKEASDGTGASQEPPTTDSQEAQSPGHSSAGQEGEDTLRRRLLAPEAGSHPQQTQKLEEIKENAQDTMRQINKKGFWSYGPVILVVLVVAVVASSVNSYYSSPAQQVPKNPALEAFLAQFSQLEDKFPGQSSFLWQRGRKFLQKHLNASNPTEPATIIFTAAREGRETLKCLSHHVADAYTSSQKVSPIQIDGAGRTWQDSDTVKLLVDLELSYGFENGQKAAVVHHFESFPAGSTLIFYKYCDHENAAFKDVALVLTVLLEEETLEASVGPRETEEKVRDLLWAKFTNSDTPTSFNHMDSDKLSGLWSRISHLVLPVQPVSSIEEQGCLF
Assay [16] can be described thus: E. coli growth modulation, two-sided OD650, primary screen, E. coli filamentation project, strain DRC41, 24 h (AID 1093).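 Note: MC1000 strain lacking acrAB efflux and sulA so SOS filamentation is blocked; test concentration not given here.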 To be noted: OD650, 24 h, higher = more signal, called active from +8 up or from −8 down.
A short description of assay [17]: small-molecule microarray binders of probe aLefty2, primary screen, biochemical, biotinylated probe, 635/667 nm fluorescence (AID 1094).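 Note: score merges spot fluorescence near 667 nm with spot signal-to-noise ratio.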 To be noted: higher = more signal.
Assay [18] concerns Noggin (protein binding on small-molecule microarray). Briefly: Noggin binders on small-molecule microarray, primary screen, biochemical, 635/667 nm fluorescence (AID 1095).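 Note: score merges 667 nm feature fluorescence with signal to noise over triplicate slides.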 To be noted: 635 nm fluorescence, higher = more signal.
Assay [19] deals with Neurogenic locus notch homolog protein 3 (Homo sapiens) (UniProt Q9UM47). Briefly: NOTCH3 binders on small-molecule microarray, primary screen, biochemical, 635/667 nm fluorescence (AID 1096). To be noted: NOTCH3 binding, 635 nm fluorescence, higher = more signal.
Neurogenic locus notch homolog protein 3 (Homo sapiens), sequence (Q9UM47 whole entry, looked up): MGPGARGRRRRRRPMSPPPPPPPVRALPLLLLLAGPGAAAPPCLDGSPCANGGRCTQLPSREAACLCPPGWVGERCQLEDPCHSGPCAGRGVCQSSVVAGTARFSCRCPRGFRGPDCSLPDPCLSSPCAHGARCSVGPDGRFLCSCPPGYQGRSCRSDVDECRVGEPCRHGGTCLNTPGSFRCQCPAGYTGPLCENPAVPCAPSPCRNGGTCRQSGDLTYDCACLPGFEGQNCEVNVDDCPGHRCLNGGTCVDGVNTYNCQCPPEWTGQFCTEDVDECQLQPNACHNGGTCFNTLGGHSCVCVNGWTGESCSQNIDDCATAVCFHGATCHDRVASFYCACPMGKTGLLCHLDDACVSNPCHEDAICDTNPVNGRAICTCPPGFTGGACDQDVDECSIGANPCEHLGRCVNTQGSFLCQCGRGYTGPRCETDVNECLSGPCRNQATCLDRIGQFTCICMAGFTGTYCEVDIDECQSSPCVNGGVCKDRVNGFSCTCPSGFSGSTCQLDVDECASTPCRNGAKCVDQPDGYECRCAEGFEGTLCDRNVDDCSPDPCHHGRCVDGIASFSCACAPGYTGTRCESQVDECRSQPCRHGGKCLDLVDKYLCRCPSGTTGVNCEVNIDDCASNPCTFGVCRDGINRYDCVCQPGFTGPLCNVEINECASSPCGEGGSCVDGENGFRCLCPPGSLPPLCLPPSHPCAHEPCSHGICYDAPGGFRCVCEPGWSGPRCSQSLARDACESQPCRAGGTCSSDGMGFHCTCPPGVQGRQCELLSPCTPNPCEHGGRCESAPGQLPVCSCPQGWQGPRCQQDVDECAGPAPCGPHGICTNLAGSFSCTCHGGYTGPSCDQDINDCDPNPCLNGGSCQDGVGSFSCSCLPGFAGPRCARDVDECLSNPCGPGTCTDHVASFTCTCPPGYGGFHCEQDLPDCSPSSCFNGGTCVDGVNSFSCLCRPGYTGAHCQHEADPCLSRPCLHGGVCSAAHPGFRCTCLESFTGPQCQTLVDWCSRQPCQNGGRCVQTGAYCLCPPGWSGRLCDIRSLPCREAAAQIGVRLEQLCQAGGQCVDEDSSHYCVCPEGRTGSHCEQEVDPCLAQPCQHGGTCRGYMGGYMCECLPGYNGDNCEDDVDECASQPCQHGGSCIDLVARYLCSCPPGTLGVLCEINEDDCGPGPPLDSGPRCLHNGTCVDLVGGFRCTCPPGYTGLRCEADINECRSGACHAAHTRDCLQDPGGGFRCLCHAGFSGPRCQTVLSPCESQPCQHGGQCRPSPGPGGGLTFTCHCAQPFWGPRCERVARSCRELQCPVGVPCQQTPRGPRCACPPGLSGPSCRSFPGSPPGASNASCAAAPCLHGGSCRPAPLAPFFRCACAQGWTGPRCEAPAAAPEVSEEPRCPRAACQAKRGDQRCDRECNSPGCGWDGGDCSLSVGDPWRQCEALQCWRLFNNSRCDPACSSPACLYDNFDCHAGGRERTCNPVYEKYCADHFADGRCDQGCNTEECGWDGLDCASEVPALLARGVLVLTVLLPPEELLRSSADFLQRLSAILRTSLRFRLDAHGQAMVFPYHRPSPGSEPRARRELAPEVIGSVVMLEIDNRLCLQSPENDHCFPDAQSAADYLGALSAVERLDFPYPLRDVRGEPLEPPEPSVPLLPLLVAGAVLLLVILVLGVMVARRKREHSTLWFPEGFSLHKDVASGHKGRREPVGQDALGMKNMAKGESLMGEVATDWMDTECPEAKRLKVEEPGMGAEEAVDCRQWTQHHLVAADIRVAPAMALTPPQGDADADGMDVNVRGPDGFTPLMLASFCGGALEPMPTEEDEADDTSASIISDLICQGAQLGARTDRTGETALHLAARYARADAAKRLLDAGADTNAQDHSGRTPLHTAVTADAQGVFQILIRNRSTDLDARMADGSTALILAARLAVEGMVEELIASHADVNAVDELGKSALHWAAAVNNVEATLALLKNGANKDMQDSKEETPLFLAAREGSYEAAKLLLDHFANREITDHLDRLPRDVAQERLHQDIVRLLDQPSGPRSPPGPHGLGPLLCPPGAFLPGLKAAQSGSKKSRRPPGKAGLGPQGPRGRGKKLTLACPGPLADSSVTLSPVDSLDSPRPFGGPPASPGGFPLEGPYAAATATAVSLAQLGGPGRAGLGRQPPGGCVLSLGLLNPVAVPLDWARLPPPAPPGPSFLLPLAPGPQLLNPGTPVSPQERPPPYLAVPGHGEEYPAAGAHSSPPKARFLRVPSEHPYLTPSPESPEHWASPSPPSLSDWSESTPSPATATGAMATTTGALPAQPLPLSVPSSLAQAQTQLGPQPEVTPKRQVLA
Assay [20] in a line: small-molecule microarray binders of probe aEGFR, primary screen, biochemical, biotinylated probe, 635/667 nm fluorescence (AID 1097).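 Note: probe is a biotinylated anti-EGFR antibody binding compounds printed on slides; score combines fluorescence near 667 nm and signal to noise of each spot.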 To be noted: higher = more signal.

Pro-neuregulin-1, membrane-bound isoform (Homo sapiens), sequence (Q02297 whole entry, looked up, the tested form may be a part, canonical isoform): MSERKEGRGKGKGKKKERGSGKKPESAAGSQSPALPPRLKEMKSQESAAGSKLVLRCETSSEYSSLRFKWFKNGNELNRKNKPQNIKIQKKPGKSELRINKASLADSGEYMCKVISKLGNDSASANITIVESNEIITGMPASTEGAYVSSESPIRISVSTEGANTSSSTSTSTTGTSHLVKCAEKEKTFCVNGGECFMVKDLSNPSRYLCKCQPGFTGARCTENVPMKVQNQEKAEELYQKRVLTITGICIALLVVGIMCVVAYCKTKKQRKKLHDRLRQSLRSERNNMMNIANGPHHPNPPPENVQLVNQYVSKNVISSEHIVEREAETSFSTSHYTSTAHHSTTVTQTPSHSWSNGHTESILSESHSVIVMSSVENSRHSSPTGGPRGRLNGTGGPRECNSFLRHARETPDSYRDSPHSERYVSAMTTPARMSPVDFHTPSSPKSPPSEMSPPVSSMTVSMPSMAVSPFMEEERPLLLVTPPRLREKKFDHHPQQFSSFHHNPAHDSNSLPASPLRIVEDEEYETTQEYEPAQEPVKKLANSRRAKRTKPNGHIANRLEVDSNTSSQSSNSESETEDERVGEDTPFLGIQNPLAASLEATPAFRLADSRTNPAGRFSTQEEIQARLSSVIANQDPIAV

As for `O=C(O)[C@@]1(Cc2ccccc2)COC(c2ccc(OCCCO)cc2)=N1`, the composite z-score in assay [1] is 0.805; in assay [2], -0.24; in assay [3] it was -0.0886; in assay [4], -0.24; in [5] it was -0.287; in assay [6], 1.19. In addition, the composite z-score in [7] is 1.2; in assay [9] it was 0.519; in assay [10], -0.0994; in assay [11], -0.269; in assay [15], 2.64; in [17], -0.0915. The composite z-score in assay [18] is -0.66; in [19], -0.776; in assay [20], -0.229. Besides, the z-score in [8] is 0.809 (inactive); in [12], 0.661 (inactive); in assay [13], 1.01 (inactive); in assay [14] it was 1.3 (inactive); in assay [16], 0.598 (inactive).

As for `CN(C)C(=O)[C@@]1(CCC(=O)OC(C)(C)C)N=C(c2ccc(OCCCO)cc2)O[C@H]1c1ccccc1N=[N+]=[N-]`, the composite z-score in assay [1] amounted to 0.294; in [2] it was 1.45; in assay [3], 0.0168; in assay [4], 0.739; in assay [5], 1.2; in assay [6], 1.96. For the same compound, the composite z-score in assay [7] amounted to 1.52; in assay [9], 1.79; in assay [10], 0.245; in assay [11], 1.54; in assay [15], 3.82; in assay [17], 0.126. Further, the composite z-score in assay [18] was 1.09; in assay [19], 1.09; in assay [20], 0.101. Besides, the z-score in [8] was 0.768 (inactive); in [12], 0.82 (inactive); in assay [13] it was 0.217 (inactive); in assay [14] it was 0.701 (inactive); in assay [16], -0.0123 (inactive).

In the case of `C[N+](C)(C)CCCC[C@@H]1NC(=O)[C@@H]2C[C@H](C(=O)O)[C@H](c3cccc(OCCO)c3)N2C1=O`, the composite z-score in assay [1] was 0.846; in assay [2] it was 0.0439; in assay [3] it was -0.179; in assay [4] it was -0.372; in assay [5], -0.821; in assay [6], -0.0567. In addition, the composite z-score in assay [7] was 1.1; in [9] it was -0.184; in assay [10] it was -0.245; in assay [11], 0.583; in assay [15], 0.423; in [17], -0.175. For the same compound, the composite z-score is 0.601 in assay [18], -0.78 in assay [19] and -0.175 in assay [20]. In addition, the z-score in [8] was -0.112 (inactive); in assay [12], 0.852 (inactive); in [13] it was -1.13 (inactive); in assay [14], 0.167 (inactive); in assay [16], 0.817 (inactive).

Regarding `CCCCC(CC)C(O)C1C=CC2C(=O)NC(=O)C2N1Nc1ccccn1` (stereo not given), the composite z-score in [1] was -0.252; in assay [2] it was -0.14; in [3], -0.0005; in [4], 0.207; in [5], 1.41; in assay [6], 1.38. In addition, the composite z-score in assay [7] was 0.879; in assay [9], 0.245; in [10] it was 0.204; in assay [11] it was 1.34; in [15], 2.74; in assay [17], -0.11. The composite z-score was 0.0732 in assay [18], 1.1 in assay [19] and -0.119 in assay [20]. Further, the z-score in [8] is 1.54 (inactive); in [12], 0.601 (inactive); in [13], 0.764 (inactive); in assay [14], 0.722 (inactive); in assay [16], -0.828 (inactive).

On to `COC(=O)[C@]1(Cc2ccccc2CN=[N+]=[N-])N=C(c2ccc(OCCCO)cc2)O[C@@H]1c1ccccc1`, for which the composite z-score is 0.774 in assay [1]; -0.556 in assay [2]; -0.137 in assay [3]; -1.27 in assay [4]; -1.24 in assay [5]; 0.4 in [6]. In addition, the composite z-score is -0.45 in assay [7]; -0.0581 in assay [9]; -0.174 in [10]; -0.985 in assay [11]; 0.475 in [15]; 0.17 in assay [17]. For the same compound, the composite z-score in assay [18] was -0.586; in assay [19], -0.601; in [20], -0.257. Besides, the z-score is -2.44 (inactive) in assay [8]; 0.697 (inactive) in assay [12]; -1.55 (inactive) in assay [13]; 35.3 (active) in [14]; 0.437 (inactive) in assay [16].
